# High-throughput results (PubChem)
# IL1B secr inh: qHTS for Inhibitors of Inflammasome Signaling: IL-1-beta AlphaLISA Primary Screen. 360,000 compounds, 4.7% hits. activity change, % at 57.5 µM. THP-1 LPS/ATP IL-1B secretion, AlphaLISA, 16 h; hits give low values; in the data active = activity change below about -50%; inconclusive = mostly about -30% to -49%
#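 Secreted IL-1B measured by AlphaLISA bead assay after 16 h compound exposure of THP-1 cells; compounds (final up to 57.5 uM) added 1 h before LPS (250 ng/mL) and ATP (1.25 mM) stimulation; lower signal means less secretion.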
# HT1080NT lethal: qHTS for induction of synthetic lethality in tumor cells producing 2HG: qHTS for the HT-1080-NT fibrosarcoma cell line | HT-1080-NT fibrosarcoma viability, CellTiter-Glo ATP luminescence, 48 h | Potency, µM (titrated, usually from 46.1 µM), without a hit: at the top dose activity, negative = less viability, most hits filed as cytotoxic | 360,000 compounds, 1.6% hits;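 also: NT is the 2HG producing partner of a matched IDH1 knockdown line; potency is read from the fitted curve at half-maximal effect; 0% = DMSO-treated cells and -100% = media-only wells without cells; nearly all actives have a fitted effect of over 55% in size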
#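 Read-out is CellTiter-Glo luminescence after 10 minutes at room temperature, following 48 hours' compound treatment of HT-1080-NT cells (750 cells/well, RPMI, 5% FBS, 37 degrees C).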
# DT40 TDP1 CPT: qHTS for Inhibitors of human tyrosyl-DNA phosphodiesterase 1 (TDP1): qHTS in cells in presence of CPT; chicken DT40 Tdp1-/-;hTDP1 cells + 20 nM CPT, ATP luminescence, 48 h; Potency, µM (top dose mostly 46.2 µM), without a hit: at the top dose activity change, negative = growth inhibition, usual class: inhibitors; 420,000 compounds, 12% hits; AID 686979, 2013; also: potency is read from the fitted curve at half-maximal effect; nearly all actives have a fitted effect of over 55% in size
#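 Cell growth measured by CellTiter-Glo luminescence after a minimum 48 h, 37 C compound exposure with 20 nM CPT in Tdp1-knockout DT40 cells stably expressing hTDP1, seeded 400/well; qHTS titration format.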
# TDP1 cell noCPT: qHTS for Inhibitors of human tyrosyl-DNA phosphodiesterase 1 (TDP1): qHTS in cells in absence of CPT; 420,000 compounds, 15% hits; Potency, µM (highest dose often 46.2 µM), for inactives: at the top dose activity change, negative = growth inhibition, hits mostly inhibitors; DT40 Tdp1-/- hTDP1 cells, no CPT, ATP luminescence, 48 h; AID 686978, 2013; also: potency is read from the fitted curve at half-maximal effect; nearly all actives have a fitted effect of over 55% in size
#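 A cellular qHTS used chicken DT40 cells lacking endogenous Tdp1 but carrying stably transfected human TDP1. Compounds were applied without camptothecin, and cell growth kinetics were judged by ATP-dependent luminescence after ≥48 hr.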
# HT1080 IDH1KD tx: qHTS for induction of synthetic lethality in tumor cells producing 2HG: qHTS for the HT-1080-IDH1KD cell line. 360,000 compounds, 2% hits. Potency, µM (titrated, usually from 46.1 µM), for the others: top-dose activity, negative = toxicity, most hits filed as cytotoxic. HT-1080 IDH1 knockdown viability, ATP luminescence, 48 h;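 also: potency is read from the fitted curve at half-maximal effect; 0% = DMSO wells and -100% = cell-free medium wells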
#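 Cytotoxicity counter-line: IDH1KD HT-1080, 48 h, CellTiter-Glo. Curves classed by r2, magnitude and activity.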
# * marks the source's active call; other numbers are inactive results; ? = inconclusive; · = not tested or not shown; [ ] = dose if it differs, or a comment. This is a sample that favours compounds with a hit; in the whole collection about 19% have one here. Unless noted, calls follow the shape of the dose curve; as a rule, active = well fitted curve in the direction sought with a large enough effect; inconclusive = small, poorly fitted or top-dose-only effect, or another doubt; inactive = no such curve, though single readings can be large; an effect the other way counts as inactive or inconclusive. Unless noted, % is scaled to controls: 0 for no effect and ±100 for the full control effect.
SMILES,IL1B secr inh,HT1080NT lethal,DT40 TDP1 CPT,TDP1 cell noCPT,HT1080 IDH1KD tx
COC(=O)Nc1nc(-c2ccccc2)c(C(=O)c2ccccc2)s1,33,?,0.82µM*,0.65µM*,?
Cc1ccc(CNC(=O)c2cnn3c(C)c(Cc4c(F)cccc4Cl)c(C)nc23)cc1,·,·,15µM*,?,·
CCc1nc2ccc(C(=O)NCCOc3ccc(OC)cc3)cn2c1N(C)Cc1ccc(OC)cc1,-22,?,?,21µM*,-3%
C[C@H](O)[C@@H]1C(=O)N2CCc3c([nH]c4ccccc34)[C@@H]2C[C@@H]1N(C)C(=O)Nc1cc(Cl)cc(Cl)c1,?,16µM*,29µM*,?,?
O=C(CN1C(=O)c2ccccc2C1=O)Nc1ccc(Cl)cn1,12,14%,11%,-1%,-7%
O=C1NC(Cc2ccc(O)cc2)c2nc3cc(F)c(F)cc3c(=O)n2-c2ncccc21 (centres undefined),-23,?,-9%,-18%,21µM*
Cc1csc2nc(-c3cccc(NC(=O)c4c(F)cccc4F)c3)cn12,·,·,23µM*,23µM*,·
COc1cccc(/C=N/n2c(COc3ccccc3)n[nH]c2=S)c1,31,-17%,-4%,-26%,-11%
Cc1cccc(NC(=O)CSc2nc(-c3ccccc3)cn2-c2ccccc2)c1C,·,·,?,23µM*,·
Cc1c(C(=O)Nc2ccccc2Cl)sc2ncnc(N(C)C3CCCCC3)c12,·,·,-11%,-10%,·
O=C(c1ccc(COc2ccccc2Br)cc1)N1CCCCCC1,-27,13%,?,16µM*,10%
COc1ccccc1NC(=O)CC(c1cc(OC)c(OC)c(OC)c1)N1Cc2ccccc2C1=O (centres undefined),·,·,-2%,-20%,·
CCOc1ccc(C(C)=O)cc1CSc1nnc(-c2cccs2)n1CC1CCCO1 (centres undefined),?,4%,?,18µM*,2%
CCCn1c(CC)nc([N+](=O)[O-])c1Sc1ccc(F)cc1,-19,-13%,?,?,-22%
COCCn1c(C)cc(C(=O)COC(=O)c2ccccc2Br)c1C,12,-3%,-19%,?,-6%
O=C(COC(=O)c1cnc(Cl)c(Cl)c1)NC1CC1,?,-1%,6%,-2%,-1%
O=C(CSc1nnc(NC(=O)C2CC2)s1)NCc1ccccc1,-9,8%,1%,-1%,3%
CCO[C@@H]1OC(C(=O)NCc2nc3ccccc3[nH]2)=C[C@H](c2ccc(C(F)(F)F)cc2)[C@H]1CCCO,-64*,-12%,?,?,-15%
COc1ccc(CNC(=O)c2ccc(Cl)c(S(=O)(=O)N3CCOCC3)c2)cc1OC,7,-13%,9.2µM*,7.3µM*,-13%
Cc1cc(C(=O)COC(=O)c2ccc(N)c([N+](=O)[O-])c2)c(C)n1-c1ccc2c(c1)OCO2,0,-17%,9.2µM*,5.8µM*,?
COc1ccc(S(=O)(=O)N2CCN(c3ccccc3)CC2)cc1C(=O)N1CCCC1,10,3%,-1%,-20%,5%
Cc1sc2ncnc(N3CCC(C(=O)Nc4ccccc4C(C)(C)C)CC3)c2c1C,-9,-3%,21µM*,13µM*,-22%
CCOc1ccc(NC(=S)NC(=O)/C=C/c2ccco2)cc1,-20,-26%,?,18µM*,-11%
COc1cc2c(cc1OC)[C@H](C)N(CC1C(=O)O[C@@H]3C[C@@]4(C)CCC[C@H](C)[C@@]45OC5[C@H]13)CC2 (some centres undefined),·,·,-26%[9.04 µM],?,·
O=C(Nc1cc(C(F)(F)F)ccc1Cl)C(Sc1nnc(-c2cccs2)o1)c1ccccc1 (centres undefined),0,-11%,-3%,-1%,-21%
SMILES,IL1B secr inh,HT1080NT lethal,DT40 TDP1 CPT,TDP1 cell noCPT,HT1080 IDH1KD tx
COc1cc(Cl)ccc1OC1(C)CCN(Cc2ccc(-c3ccccn3)cc2)C1 (centres undefined),-13,16µM*,?,15µM*,?
COc1cccc(CN2CCN(C(=O)c3cc(-c4ccncc4)nc4ccc(C)cc34)CC2)c1,-14,-14%,23µM*,16µM*,-19%
CCOc1ccc(N(CC(=O)Nc2ccccc2C(=O)N2CCOCC2)S(=O)(=O)c2ccc(F)cc2)cc1,11,0%,-15%,-26%,9%
COC(=O)c1cccc(NS(=O)(=O)c2ccc(OC)c(OC)c2)c1C,0,0%,?,?,-5%
Cc1ccc(OCc2ccc(C(=O)Nc3nc4ccccc4n3C)o2)c([N+](=O)[O-])c1,1,-2%,-11%,?,-3%
CCOC(=O)COc1ccc2cc(C(=O)OCC)c(=O)oc2c1,-80*,10%,-16%,-14%,5%
CCOC(=O)CNC(c1ccccc1)c1cc(Br)ccc1NC(=O)c1ccc(Cl)cc1 (centres undefined),·,·,10µM*,6.5µM*,·
CCOC(=O)c1cc(S(=O)(=O)N2CCc3ccccc32)cn1C,9,0%,?,2.3µM*,0%
Cc1ccccc1OCC(=O)NC(=S)Nc1ccc(S(=O)(=O)NC2CCCCC2)cc1,-5,?,?,13µM*,1%[9.24 µM]
CN1C(=O)CSC1=NC12CC3CC(CC(C3)C1)C2,47,5%,-19%,?,-17%
CCOC(=O)c1c(C2CC2)csc1NC(=O)COC(=O)c1cc(OC)c(OC)cc1[N+](=O)[O-],28,4%,?,21µM*,7%
O=C(Nc1ccc(Br)cc1Br)C1CC(=O)N(Cc2ccccc2)C1 (centres undefined),-56*,1%,-19%,-26%,-3%
Cc1cccc(OCC(=O)Nc2nc3c(s2)CC(C(C)(C)C)CC3)c1C (centres undefined),·,·,16µM*,18µM*,·
COc1ccc(-c2nn(-c3ccccc3)cc2C(=O)N(C)CC(=O)Nc2ccccc2Br)cc1,?,-8%,23µM*,?,-5%
CCN(CC)c1ccc(/C=C/C(=O)c2ccc(Br)cc2)cc1,-65*,-3%,16µM*,?,-13%
Cc1cc(=O)n(C)c2ccccc12,-1,-7%,-4%,11%,7%
Cc1ccccc1OCC(=O)OC(C)C(=O)NC1CCCC1 (centres undefined),0,0%,5%,-7%,-2%
COc1ccc(NC(=O)N(C)[C@H]2C[C@H]3c4[nH]c5ccccc5c4CCN3C[C@H]2[C@H](C)O)cc1,-25,?,?,?,?
CC(C)(C)c1ccc(C(=O)N2CCC2(C)C(=O)NCCC#N)cc1 (centres undefined),?,10%,?,?,16%
C#CCSc1nccc(-c2nn(-c3ccc(C)cc3)ccc2=O)n1,71,-8%,?,26µM*,-23%
